According to PubChem BioAssay AID2185 (Vanderbilt High Throughput Screening Facility, 2009):
Potency and affinity values are given separately. Unmarked numbers belong to inactive results. How the calls were made is not given here.

Molecular target: Metabotropic glutamate receptor 4 (Rattus norvegicus) (UniProt P31423)
Assay: PubChem AID 2185
Conditions: HEK/GIRK cells expressing rat mGluR4, thallium flux PAM; stronger effect = higher value

Metabotropic glutamate receptor 4 (Rattus norvegicus), sequence (P31423 whole entry, looked up): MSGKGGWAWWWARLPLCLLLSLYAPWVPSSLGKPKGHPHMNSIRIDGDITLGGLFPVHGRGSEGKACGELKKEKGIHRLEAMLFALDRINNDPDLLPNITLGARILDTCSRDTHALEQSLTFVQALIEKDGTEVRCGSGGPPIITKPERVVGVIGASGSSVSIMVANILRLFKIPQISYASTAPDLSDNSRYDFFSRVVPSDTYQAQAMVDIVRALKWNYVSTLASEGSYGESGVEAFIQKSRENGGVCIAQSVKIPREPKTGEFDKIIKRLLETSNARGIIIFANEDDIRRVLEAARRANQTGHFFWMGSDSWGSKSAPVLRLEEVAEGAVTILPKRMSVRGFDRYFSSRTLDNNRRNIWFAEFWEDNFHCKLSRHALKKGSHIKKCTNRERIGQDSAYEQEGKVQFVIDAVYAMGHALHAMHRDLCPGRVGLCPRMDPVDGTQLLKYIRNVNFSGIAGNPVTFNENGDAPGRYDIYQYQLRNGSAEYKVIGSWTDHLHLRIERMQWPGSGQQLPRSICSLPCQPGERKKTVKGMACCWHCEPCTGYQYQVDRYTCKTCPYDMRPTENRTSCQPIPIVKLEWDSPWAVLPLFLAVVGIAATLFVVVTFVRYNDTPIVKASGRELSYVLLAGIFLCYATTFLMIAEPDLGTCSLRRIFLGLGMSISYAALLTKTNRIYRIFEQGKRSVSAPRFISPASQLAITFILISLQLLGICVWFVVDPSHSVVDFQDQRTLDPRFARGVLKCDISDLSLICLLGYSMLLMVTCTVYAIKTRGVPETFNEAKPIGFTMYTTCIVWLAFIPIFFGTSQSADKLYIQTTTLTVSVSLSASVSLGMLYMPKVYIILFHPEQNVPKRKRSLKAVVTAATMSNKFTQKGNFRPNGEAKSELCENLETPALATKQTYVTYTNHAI

Question: For N#Cc1ccc(NC(=O)c2ccccn2)cc1C(F)(F)F, which % glutamate max is on record?
Answer: The % glutamate max was 26.3%.
